# Shown are actives, neighbours in structure and some others; about 2.4% of the full set was active somewhere.
# D2 ag-1: HTS Assay for Allosteric Agonists of the Human D2 Dopamine Receptor: Primary Screen for Agonists; D(2) dopamine receptor (Homo sapiens), P14416; HEK293 T-REx D2 cells, calcium flux agonist mode; activation, % at 2 µM; hit rate 0.53% among 340,000; AID 485358, 2010;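 active = activation over 3 SD above normal in the single-dose calcium agonist read, cut at about 30% in these data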; note: 0% is about no effect
# Target sequence (P14416 whole entry, looked up): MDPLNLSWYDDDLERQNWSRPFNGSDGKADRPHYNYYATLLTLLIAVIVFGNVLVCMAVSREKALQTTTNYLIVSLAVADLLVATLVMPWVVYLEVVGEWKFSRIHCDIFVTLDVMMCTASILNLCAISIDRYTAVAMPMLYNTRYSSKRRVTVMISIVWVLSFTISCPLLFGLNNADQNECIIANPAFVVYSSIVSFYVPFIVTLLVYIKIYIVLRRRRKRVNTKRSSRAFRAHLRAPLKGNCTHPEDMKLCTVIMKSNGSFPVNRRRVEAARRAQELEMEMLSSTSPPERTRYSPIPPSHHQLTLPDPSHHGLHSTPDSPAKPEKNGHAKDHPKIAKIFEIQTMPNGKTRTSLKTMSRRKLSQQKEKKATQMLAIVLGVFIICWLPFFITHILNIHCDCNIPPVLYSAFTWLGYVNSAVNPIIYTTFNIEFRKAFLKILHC
#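 Calcium-flux readout, 1 cycle/sec over 180 s following compound pin transfer, in inducible HEK293 Trex D2 cells (force-coupled); dopamine controls included. Positive calcium responses during this window marked compounds as potential agonists.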
# D2 ag-2: Beta-Arrestin HTS for Positive Allosteric Modulators of the Human D2 Dopamine Receptor: Agonists; D(2) dopamine receptor (Homo sapiens), P14416; DiscoveRx PathHunter D2 beta-arrestin, luminescence, 90 min; 100% = 57 uM dopamine signal; activation, % (test concentration not listed); hit rate 0.084% among 360,000; AID 624465, 2012; in the data active = activation above about 40%; inconclusive = between about 15% and that limit
#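 DiscoveRx PathHunter D2 beta-arrestin cells (2,100/well) attached overnight, then compound-stimulated 90 min at 37 C in HBSS/10 mM HEPES/0.1% Tween-20 buffer; beta-galactosidase complementation read by luminescence after 1 h at ambient temperature. Dopamine 57 uM final (EC100) as control.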
# D2 PAM-1: HTS Assay for Positive Allosteric Modulators of the Human D2 Dopamine Receptor: Primary Screen for Potentiators | HEK293 T-REx D2, calcium flux, EC20 dopamine potentiation | potentiation, % at 10 µM | hit rate 0.34% among 340,000 | AID 485347, 2010;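 active = potentiation over 3 SD above the plate norm, cut at about 30% in these data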; note: 0% is about no effect
#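 Tetracycline-induced HEK293 T-REx cells force-coupled to calcium signalling expressed D2; compounds were pin-added after a 10 s baseline, read kinetically 180 s, then an EC20 dopamine challenge followed with a further 180 s calcium read.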
# D2 PAM-2: Beta-Arrestin HTS for Positive Allosteric Modulators of the Human D2 Dopamine Receptor: Potentiators. DiscoveRx D2 beta-arrestin cells, luminescence, 90 min; 100% = 57 uM dopamine signal. potentiation, % (no concentration beside the values). hit rate 0.23% among 360,000. AID 624464, 2012; in the data active = potentiation above about 50%; inconclusive = mostly about 30% to 49%
#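 PathHunter beta-arrestin assay in DiscoveRx D2 cells. Compounds were added with an EC20 of dopamine (50 nM final) for 90 min at 37 deg C. Luminescence was read 1 h after detection reagent, with 57 uM dopamine as the EC100 control.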
# D2 antagonist: HTS Assay for Allosteric Antagonists of the Human D2 Dopamine Receptor: Primary Screen for Antagonists | D(2) dopamine receptor (Homo sapiens), P14416 | HEK293 TREx D2 cells, calcium flux, dopamine EC80 | inhibition, % at 10 µM | hit rate 2% among 340,000; in the data active = inhibition above about 30%; inactive = below that, where a call was filed; note: 0% is about no effect
#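 Measurement of antagonist activity uses fluorescent calcium dye in inducible HEK293 T-REx D2 cells: 10 s baseline, compound addition with 180 s read, EC80 dopamine addition with a further 180 s read.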
# An asterisk follows results filed as active; ? = inconclusive; / = no result shown.
SMILES,D2 ag-1,D2 ag-2,D2 PAM-1,D2 PAM-2,D2 antagonist
CCOc1ccccc1NC(=O)c1ccc(CN2CCc3ccccc3C2)cc1,1,-1,-19,-20,54*
Cc1ccc(/C=C/c2onc(C)c2S(=O)(=O)N2CCC(C(=O)N3CCCCC3)CC2)cc1,-1,-4,-14,0,34*
O=C(Nc1ccccn1)NC1CCCCC1,1,-2,9,-20,-11
Cn1c(=O)c2ccccc2n(Cc2ccccc2Cl)c1=O,-1,1,7,2,34*
COc1ccc(CCNC(=O)COC(=O)CCC(=O)c2cccs2)cc1OC,/,2,/,-6,/
Cc1ccc(S(=O)(=O)NC(=O)NN2CCCCCC2)cc1,2,-5,3,-12,34*
COc1ccc(CCNC(=O)CCC(=O)c2cccs2)cc1OC,27,-4,-9,-4,44*
COc1ccc(NC(=O)c2ccc(-n3cccn3)c([N+](=O)[O-])c2)cc1,0,-1,-5,5,45*
COc1ccc(OC)c(NC(=O)CCc2c(C)nn(-c3ccc(N4CCCC4)nn3)c2C)c1,1,/,5,/,/
O=C(CSc1nnc(NC(=O)c2cccc(F)c2)s1)NCC1CCCO1 (stereo unspecified),/,-1,11,-3,/
COc1ccc(CCNC(=O)C(C)n2nc(C)c3sc4ccccc4c3c2=O)c(OC)c1 (stereo unspecified),/,/,-10,/,/
O=c1c(/C=C(\O)c2ccc(F)cc2)nc2ccccc2n1-c1ccccc1,44*,-7,-10,-16,4
CCN(c1ccc(OC)cc1)S(=O)(=O)c1c(C(=O)N2CCCCCC2)c(C)n(C)c1C,-1,/,-5,/,/
C[C@H]1CCC[C@]2(O[C@@H](CCO)C[C@H](O)[C@H]2O)O1,0,-4,-4,-2,31*
CN1CCN(CCCNC(=O)CN2C(=O)COc3ccccc32)CC1,0,-7,-2,0,-7
O=C(CC1N=C2c3ccccc3N=C(SCc3ccccc3Cl)N2C1=O)NC1CCCCC1 (stereo unspecified),/,/,-17,/,/
CC1CCN(Cc2c(C(=O)N/N=C/c3cc(Cl)ccc3O)nnn2-c2nonc2N)CC1,3,-9,30*,1,0
O=C(NCCn1cc(SCc2ccccc2Cl)c2ccccc21)c1cccs1,0,/,-2,/,/
NC(=O)c1ccc(C(F)(F)F)n(Cc2cccc(Cl)c2)c1=O,1,1,4,-1,32*
CCOC(=O)C1=C(CN2CCN(c3ccc(Cl)cc3)CC2)NC(=O)NC1c1ccc(OC)cc1 (stereo unspecified),0,/,-8,/,/
Cc1ccc(CNC(=O)c2cc3sc(Cl)cc3n2C)cc1,/,/,-6,/,/
CCCOc1ccc(N/C=C/C(=O)c2cc(OC)c(OC)c(OC)c2)cc1,-1,1,-9,83*,1
N#Cc1c(/N=C/C=C/c2ccccc2)sc2c1CCCC2,1,?,31*,27,-11
CCCc1nnc(-c2cc(OC)c(OC)c(OC)c2)o1,-1,-3,9,12,30*
Cc1cc(-c2ccccc2)nc2cc(C(=O)NCc3ccco3)nn12,0,-2,36*,-4,1
SMILES,D2 ag-1,D2 ag-2,D2 PAM-1,D2 PAM-2,D2 antagonist
Cc1nnc(C)n1/N=C/c1ccc(O)cc1,0,0,2,-6,-4
Nc1nc(Cl)nc2c1ncn2[C@@H]1O[C@H](CO)[C@@H](O)[C@H]1O,4,2,12,-17,37*
O=C1CCCN1Cc1ccccc1,0,-6,1,-6,30*
O=C(COc1ccc2ccccc2c1)NNC(=O)c1ccccc1,2,-3,6,-6,48*
Cc1ccc(-c2onc(C)c2C)cc1S(=O)(=O)NCc1cccs1,0,/,4,/,/
O=C(NCc1cccc(Br)c1)c1ccc(-n2cnc3cccnc32)cc1,0,/,12,/,/
COc1ccc(NC(=O)CSc2ncc3c(n2)-c2cc(Cl)ccc2N(Cc2ccccc2F)S3(=O)=O)cc1,0,/,-5,/,/
COc1ccc(Cl)cc1C(=O)NNC(=O)COC(=O)CCN=C1NS(=O)(=O)c2ccccc21,-1,-20,-1,-53,30*
CCOc1ccc(N(CC)S(=O)(=O)N2CCCC(C(=O)NCCc3ccccc3OC)C2)cc1 (stereo unspecified),0,/,-8,/,/
Clc1cccc(Nc2ncnc3ccc(Br)cc23)c1,0,1,7,-14,-7
C=CCn1c(SCc2ccc(C(=O)NCCO)cc2)nc2sc(C)c(C)c2c1=O,-1,-2,31*,3,1
COc1ccc(-n2ncc3c2CC(C)(C)CC3NC(=O)c2oc(C)cc2C)cc1 (stereo unspecified),0,-6,36*,1,-11
C#Cc1ccc(CN2CCC(Oc3ccc(C(=O)NCc4ccccn4)cc3)CC2)cc1,0,-3,-19,-31,36*
CCn1c(C(=O)N2CCCC(C(=O)NCCCOC)C2)cc2sccc21 (stereo unspecified),-1,/,-1,/,/
O=C(CCCN1CCN(c2ccccc2)CC1)c1ccc(F)cc1,/,0,/,-22,/
O=C(Nc1ccccc1C(=O)Nc1ccccc1)c1cccs1,-2,2,/,-2,-18
N#Cc1cc2c(=O)n3ccccc3nc2n(-c2nnc(SCc3ccccc3Cl)s2)c1=O,/,/,0,/,/
COc1ccccc1C(=O)Nc1ccnn1C1CCN(Cc2csc(C(C)=O)c2)CC1,1,-2,-1,-28,32*
CCOC(=O)C(C)Nc1ncnc2onc(C)c12 (stereo unspecified),1,/,/,/,/
CN1C(=O)CSc2ccc(NC(=O)NCc3ccccc3)cc21,-1,-2,-22,-3,30*
CCOC(=O)c1c(-c2ccccc2)oc2ccc(OCC(=O)O)cc12,0,-7,-10,-13,33*
Cc1ccc([N+](=O)[O-])c(OCCN2CCc3ccccc3C2)c1,17,3,-27,-3,88*
